This is an account of results in PubChem BioAssay (EPA / NIEHS).

Inconclusive results are not listed. The source made the active and inactive calls. The calls were made as follows: active = hit-call score of the fitted dose curve at least 0.9, where 1 is the maximum; inconclusive = response in the unintended direction; inactive = score below 0.9.

Sequence of rat Monoamine Oxidase, MAO-B, Central (MAOBC), Maob (gene 25750) (P19643 whole entry, looked up): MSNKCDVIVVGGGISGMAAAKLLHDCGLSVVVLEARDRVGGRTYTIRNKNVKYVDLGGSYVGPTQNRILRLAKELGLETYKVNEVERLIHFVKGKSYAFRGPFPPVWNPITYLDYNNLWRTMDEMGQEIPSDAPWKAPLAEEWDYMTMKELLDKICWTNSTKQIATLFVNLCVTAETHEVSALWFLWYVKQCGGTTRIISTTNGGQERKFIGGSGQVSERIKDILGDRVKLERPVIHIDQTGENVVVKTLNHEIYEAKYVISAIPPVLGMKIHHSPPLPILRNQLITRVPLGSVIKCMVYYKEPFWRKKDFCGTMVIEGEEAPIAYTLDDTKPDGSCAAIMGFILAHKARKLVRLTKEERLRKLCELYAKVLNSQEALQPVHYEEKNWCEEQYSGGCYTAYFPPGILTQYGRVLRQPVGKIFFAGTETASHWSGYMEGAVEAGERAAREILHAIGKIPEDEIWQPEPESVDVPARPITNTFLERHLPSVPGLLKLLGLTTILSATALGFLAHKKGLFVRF
Sequence of human p21 Activated Kinase 4 (PAK4), PAK4 (gene 10298) (O96013 whole entry, looked up): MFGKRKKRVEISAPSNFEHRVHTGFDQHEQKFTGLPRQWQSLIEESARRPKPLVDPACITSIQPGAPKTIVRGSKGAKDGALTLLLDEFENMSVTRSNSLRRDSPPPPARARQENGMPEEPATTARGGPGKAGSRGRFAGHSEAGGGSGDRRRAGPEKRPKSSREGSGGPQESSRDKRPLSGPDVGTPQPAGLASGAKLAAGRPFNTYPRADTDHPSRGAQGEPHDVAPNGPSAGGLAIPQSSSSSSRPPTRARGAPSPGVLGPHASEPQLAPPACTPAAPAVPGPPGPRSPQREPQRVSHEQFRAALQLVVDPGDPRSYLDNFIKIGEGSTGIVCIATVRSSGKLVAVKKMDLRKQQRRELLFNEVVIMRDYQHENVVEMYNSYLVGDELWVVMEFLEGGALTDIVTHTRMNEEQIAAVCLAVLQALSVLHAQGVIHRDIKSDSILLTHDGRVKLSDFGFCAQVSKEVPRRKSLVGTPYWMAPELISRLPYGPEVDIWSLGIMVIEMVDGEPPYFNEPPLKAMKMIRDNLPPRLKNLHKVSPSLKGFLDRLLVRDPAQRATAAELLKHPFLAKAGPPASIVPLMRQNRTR

One experiment concerns the target human p21 Activated Kinase 4 (PAK4), PAK4 (gene 10298) (UniProt O96013). Briefly: NVS_ENZ_hPAK4: NovaScreen (NVS) Enzymatic Assay for human p21 Activated Kinase 4 (PAK4) (AID 2283189). Summed up:
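Cell-free recombinant human PAK4 activity assay; fluorescent substrate and product separated by electrophoretic mobility shift, read 1 h after dosing. Initially tested in duplicate at 25 uM, relative to DMSO baseline.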
`CC(C)c1cccc(C(C)C)c1N1C(=O)c2ccc(O)cc2C1=O`: the result was inactive.

`CC[C@H]1OC(=O)[C@H](C)[C@@H](O[C@H]2C[C@@](C)(OC)[C@@H](O)[C@H](C)O2)[C@H](C)[C@@H](O[C@@H]2O[C@H](C)C[C@H](N(C)C)[C@H]2O)[C@](C)(O)C[C@@H](C)C(=O)[C@H](C)[C@@H](O)[C@]1(C)O`: the call was inactive.

In the case of `O=C(O)[C@H](O)[C@@H](O)C(=O)O`, the compound was called inactive.

For `CC1(C)CC(N=C=O)CC(C)(CN=C=O)C1` (centres undefined), the AC50 was 25 µM (active).

Consider `O=[Si]=O`, for which the call was inactive.

Turning to `CCCCCCCC[Si](OCC)(OCC)OCC`, the outcome was inactive.

`COCCO`: the compound was classed as inactive.

`O=C1O[C@H]([C@H](O)CO)C(O)=C1O`: the result was inactive.

As for `CCCCc1oc2ccccc2c1C(=O)c1cc(I)c(OCCN(CC)CC)c(I)c1`, the compound was called inactive.

Consider `Cc1cc(Cc2ccc(N)c(C)c2)ccc1N`, for which the compound was classed as inactive.

As for `Cc1ccc2oc(CN(Cc3ccccc3)C(=O)Nc3c(F)cc(F)cc3F)c(-c3ccc(Cl)cc3)c2c1`, the result was inactive.

Regarding `NC(=O)N1C(=O)C(C(=O)c2cc(Cl)cs2)c2cc(F)c(Cl)cc21` (centres undefined), the call was inactive.

Regarding `O=c1c(O)c(-c2ccc(O)c(O)c2)oc2cc(O)cc(O)c12`, the compound was called inactive.

Take `C[C@]12C[C@H](O)[C@H]3[C@@H](CCC4=CC(=O)CC[C@@]43C)[C@@H]1CC[C@@H]2C(=O)CO`: the compound was classed as inactive.

In the case of `CC/C(=C\C(=N/O)C(N)=O)C(C)[N+](=O)[O-]` (centres undefined), the compound was called inactive.

For the next experiment, the target named is human Phosphatase and Tensin Homolog (PTEN), PTEN (gene 5728) (UniProt P60484). Put plainly: NVS_ENZ_hPTEN: NovaScreen (NVS) Enzymatic Assay for human Phosphatase and Tensin Homolog (PTEN) (AID 2283203). Summed up: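 Cell-free recombinant human PTEN with fluorescent substrate; product separated by electrophoretic mobility shift and read by fluorescence 1 h after dosing. Primary screen in duplicate at 25 uM, actives followed in concentration series versus DMSO.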
Sequence of human Phosphatase and Tensin Homolog (PTEN), PTEN (gene 5728) (P60484 whole entry, looked up): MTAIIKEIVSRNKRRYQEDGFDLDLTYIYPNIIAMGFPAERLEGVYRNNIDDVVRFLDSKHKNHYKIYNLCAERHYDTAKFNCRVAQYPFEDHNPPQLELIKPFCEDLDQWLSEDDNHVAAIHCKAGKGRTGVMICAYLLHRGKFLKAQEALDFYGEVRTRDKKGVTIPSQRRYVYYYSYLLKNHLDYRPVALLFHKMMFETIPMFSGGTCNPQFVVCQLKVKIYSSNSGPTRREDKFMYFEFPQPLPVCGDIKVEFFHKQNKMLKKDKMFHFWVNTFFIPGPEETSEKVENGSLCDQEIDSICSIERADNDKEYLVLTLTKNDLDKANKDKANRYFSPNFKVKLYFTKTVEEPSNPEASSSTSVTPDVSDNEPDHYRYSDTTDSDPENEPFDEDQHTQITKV
For `CC(=O)OCC=C(C)CCC=C(C)CCC=C(C)C`, the compound was classed as inactive.

As for `CCCCCCCCCCCCCCCC`, the outcome was inactive.

For the compound `CCc1cccc(CC)c1N(COC)C(=O)CS(=O)(=O)O`, the outcome was inactive.

For `C=C1CC[C@H]2O[C@]2(C)CC[C@@H]2[C@@H]1CC2(C)C`, the result was inactive.

With `COc1cccc(OC)c1O`, the outcome was inactive.

In the case of `Cc1cccc2c1ccc1ccccc12`, the AC50 is 13.8 µM (active).

For the compound `CCOC(C=C(C)CCC=C(C)C)OCC`, the outcome was inactive.

For `CCN(CC)CC`, the AC50 is 3.58 µM (active).

Regarding `O=C1C=CC(=O)O1`, the result was inactive.

As for `S=c1[nH][nH]c(=S)s1`, the AC50 was 2.47 µM (active).

Regarding `C#C[C@]1(O)CC[C@H]2[C@@H]3CCC4=Cc5oncc5C[C@]4(C)[C@H]3CC[C@@]21C`, the half-maximal activity concentration (AC50) is 25 µM (active).

As for `Fc1ccc(Br)cc1`, the outcome was inactive.

In the case of `N#Cc1ccc(CC(=NNC(=O)Nc2ccc(OC(F)(F)F)cc2)c2cccc(C(F)(F)F)c2)cc1`, the call was inactive.

As to `CCC(=O)O`, the outcome was inactive.

Consider `Cc1ccccc1S(N)(=O)=O`, for which the result was inactive.

Consider `C=C(C)CCCC`, for which the outcome was inactive.

For `CCCCCCCCc1ccc(Nc2ccc(CCCCCCCC)cc2)cc1`, the result was inactive.

For `NC(=O)N1C(=O)C(C(=O)c2cc(Cl)cs2)c2cc(F)c(Cl)cc21` (centres undefined), the AC50 was 25 µM (active).

In the case of `Nc1ccc(F)c([N+](=O)[O-])c1`, the outcome was inactive.

As for `NC(=O)c1ccccc1Cl`, the result was inactive.

For `O=C1OC2(c3ccc(O)cc3Oc3cc(O)ccc32)c2ccccc21`, the compound was classed as inactive.

Consider `N#[N+]c1ccc2c(S(=O)(=O)[O-])cccc2c1O`, for which the compound was classed as inactive.

Consider `COc1ccc(CCN2CCC(Nc3nc4ccccc4n3Cc3ccc(F)cc3)CC2)cc1`, for which the compound was classed as inactive.

The next experiment concerns the target rat Monoamine Oxidase, MAO-B, Central (MAOBC), Maob (gene 25750) (UniProt P19643). Put plainly: NVS_ENZ_rMAOBC: NovaScreen (NVS) Enzymatic Assay for rat Monoamine Oxidase, MAO-B, Central (MAOBC) (AID 2283238). Summed up: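 Rat brain tissue extract served as the cell-free MAO-B source; enzyme activity was read by scintillation counting 1.17 hours after compound addition. Loss of signal versus DMSO baseline was fitted; primary single-concentration screen at 25 uM, follow-up concentration-response up to 50 uM.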
On to `CC1(C)CC(N=C=O)CC(C)(CN=C=O)C1` (centres undefined), for which the compound was classed as inactive.

For `c1ccc(C(O[C@@H]2CCCN(CCc3ccc4c(c3)OCO4)C2)c2ccccc2)cc1`, the AC50 was 14.9 µM (active).

For the compound `CC/C(=C\C(=N/O)C(N)=O)C(C)[N+](=O)[O-]` (centres undefined), the AC50 is 37.8 µM (active).

The next experiment concerns rat Monoamine Oxidase, MAO-A, Central (MAOAC), gene 29253. Put plainly: NVS_ENZ_rMAOAC: NovaScreen (NVS) Enzymatic Assay for rat Monoamine Oxidase, MAO-A, Central (MAOAC) (AID 2283243).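 Also: potency refers to inhibition seen as signal drop below DMSO baseline.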 Summed up:
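Steps: rat brain protein extract dosed with test chemical (25 uM, duplicate, primary); incubated 1.5 h; radiolabelled product separated from substrate and counted. Signal loss versus DMSO scored as inhibition.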
On to `CCCCc1oc2ccccc2c1C(=O)c1cc(I)c(OCCN(CC)CC)c(I)c1`, for which the AC50 is 18.9 µM (active).

In the case of `c1ccc(C(O[C@@H]2CCCN(CCc3ccc4c(c3)OCO4)C2)c2ccccc2)cc1`, the AC50 is 20.5 µM (active).

In the case of `O=c1c(O)c(-c2ccc(O)c(O)c2)oc2cc(O)cc(O)c12`, the AC50 was 9.38 µM (active).

As usually defined, the AC50 is the midpoint of the concentration-response curve, whichever way the signal moves.
